# Reference: ChEMBL document CHEMBL3988442, “University of Dundee, Small-Polar-MMV Screening Library” (2021)
# Screen size: about 69,000 compounds; about 950 (1.4%) showed an effect of 50% or more. Only a selection was taken, and strong results are over-represented in it overall.
# System: Mycobacterium tuberculosis
# Test: Cornell M. t heat shock assay; note: in the data most compounds retested in dose-response had high values
# Assay type: functional, organism-based
# Parameters: dose or concentration left out as unconfirmed
row,Compound,Percent Effect [%]
1,Cl.Fc1ccccc1CNc1ccnc(C2CCNCC2)c1,-7.114
2,O=C(N[C@@H]1CN(Cc2c[nH]nc2-c2ccccc2)C[C@H]1O)c1cc[nH]n1,1.707
3,Cc1cnn(CCNCc2csc(-c3ccc(F)cc3)n2)c1,22.16
4,Cl.Cn1ccnc1N1CCN(C(=O)Cc2ccccc2)CC1,-7.185
5,CCc1cc(N(C)Cc2ccncn2)n2nc(C)c(C)c2n1,89.97
6,Cn1nc(CN2CCCCC(N)C2)c2c(Cl)cccc21 (stereo unspecified),-3.376
7,Cl.O=C(CCC1CCCC1)N1CCCC(c2ncc3c(n2)CCNC3)C1 (stereo unspecified),-5.492
8,Cc1cnc(CN(C)C2CCN(CC(=O)N(C)c3nccs3)C2)o1 (stereo unspecified),15.65
9,Cc1cnn(CC2CCCCN2CC(=O)Nc2nncs2)c1 (stereo unspecified),18.17
10,Cc1ccc(N2CCC3(CCN(C(=O)c4ccccn4)CC3)CC2)nn1.O=C(O)C(F)(F)F.O=C(O)C(F)(F)F,-19.27
11,Br.Cc1ccc(N(CC(=O)c2ccc(Br)cc2)C2=NCCCCC2)cc1,103.6
12,c1ccc(CCN2CCCC2c2cncc(Nc3nncs3)n2)cc1 (stereo unspecified),99.24
13,Cc1nc(C)n(CC2CCCN(c3ncnc4ccccc34)C2)n1 (stereo unspecified),-1.971
14,Clc1ccc(C2(CNC3=NCCN3)CCCCC2)cc1.I,77.48
15,CC1=N[C@@]2(CC[C@@H]3CN(Cc4ccc(C)cc4)C[C@@H]32)C(=O)N1CC1CC1.O=C(O)C(F)(F)F,0.8614
16,COCc1cncc2c1CCN(C(=O)c1cccc(C#N)c1)C2.O=C(O)C(F)(F)F,18.35
17,O=C(O)C(F)(F)F.O=C(O)C(F)(F)F.c1ccc(CO[C@@H]2CC[C@H]3[C@H]2OCCN3Cc2ccsc2)nc1,-28.68
18,Cc1ccc(CNC(CN2CCN(C)CC2)c2ccccc2)cc1 (stereo unspecified),5.608
19,CCCc1cc(=O)[nH]c(SCc2ccccn2)n1,69.86
20,Cc1ccc2c(c1)C(NC1CC1)CC21CCNCC1.Cl (stereo unspecified),-15.52
21,Cn1cnc2c1CCN(Cc1csc(-c3ccccc3)n1)C2,-8.138

row,Compound,Percent Effect [%]
1,CC(=O)N1CCC2(CC1)CNc1c(F)cccc12.Cl,12.35
2,O=C(NC1CC1)N1CCC2(CC1)C(=O)NCCN2Cc1ccccc1.O=C(O)C(F)(F)F,5.553
3,COc1cccc(Cn2c(C3CCNCC3)cc3cccnc32)c1.Cl,0.437
4,COc1ccccc1OCCC(=O)N1CCCCC1c1nccs1 (stereo unspecified),-0.6566
5,CCc1cc(N(C)Cc2[nH]nc3c2CCC3)nc(N2CCOCC2)n1,-16.74
6,Cc1cc(=O)[nH]c(-n2nc(C)c(CCC(=O)NCc3ccco3)c2C)n1,61.79
7,O=C1c2cnc(N3CCCC3)nc2CN1CCc1ccc(Cl)cc1,5.842
8,COc1cc(C)c(-c2ccc(F)c3c2OC(CN)C3)cc1C (stereo unspecified),51.67
9,CCN(CC)C(=O)Cn1c(-c2ccc(Cl)cc2)nc(C)c(CCO)c1=O,69.66
10,O=C(Nc1c(N2CCCC2)cccc1N1CCCC1)c1ccccn1,104.6
11,COc1cccc(CN2CCCC2c2cncc(Nc3nncs3)n2)c1 (stereo unspecified),104.6
12,COCCN1CCCC1c1ccnc(-c2ccccc2)n1 (stereo unspecified),20.75
13,O=C(O)C(F)(F)F.O=C(O)C(F)(F)F.O=C(c1ccncc1)N1CC[C@@H]2CN(C3CCOCC3)CCO[C@@H]2C1,7.278
14,O=C(NCCNc1ncccn1)Nc1cc(C(F)(F)F)c[nH]c1=O,-2.019
15,CCc1n[nH]c(C(=O)NCCn2ccnc2C)c1C,-101
16,COc1cc(N2C[C@@H]3CC[C@H](C2)N(CC2CCC2)C3=O)ncn1,-13.86
17,CN(C)CCOCc1cncc2c1CCN(C1CCOCC1)C2.O=C(O)C(F)(F)F.O=C(O)C(F)(F)F.O=C(O)C(F)(F)F,38.62
18,Cc1cc(F)ccc1N1CCC(N2C[C@@H](CN(C)C)[C@@H](CO)C2)CC1,101.8
19,Cc1cc(CCC(=O)N(C)C)nc(C2CCCCN2)n1.Cl.Cl (stereo unspecified),-7.222
20,Cc1ccc(CN(Cc2cccnc2)C2CC(C)(C)NC(C)(C)C2)s1.O=C(O)CC(O)(CC(=O)O)C(=O)O,-4.253
21,Cc1cc(N2CCN(Cc3cn(C)nc3C)CC2)cc(C2CCNC2)n1.Cl (stereo unspecified),-5.922

row,Compound,Percent Effect [%]
1,CC(C)n1c2ccccc2c2c1cc(C(=O)NCCO)n2C(=O)N(C)C,20.51
2,CNc1cncc(C2CCCN2S(=O)(=O)c2ccccc2)n1 (stereo unspecified),-16.46
3,Cc1ccc(-n2nnc(C(=O)NCC3CCCCC3)n2)cc1,10.71
4,Cc1csc(CN(C)C2CCN(c3sccc3C#N)C2=O)n1 (stereo unspecified),-26.99
5,Cc1cc(C)c(CNC(=O)NCC2CCOC2)c(=O)[nH]1 (stereo unspecified),-20.09
6,Fc1ccc(CN2C[C@@H](OCc3ccccn3)[C@H]3COC[C@H]32)cc1.O=C(O)C(F)(F)F.O=C(O)C(F)(F)F,25.12
7,O=C(Nc1cccnc1)[C@H]1C[C@@H]2CN(C(=O)NC3CCCC3)C[C@H]1O2,-0.1164
8,CC(Cn1cccn1)NCc1csc(-c2ccc(F)cc2)n1 (stereo unspecified),41.6
9,CC(=O)N1CCN(Cc2ccc(C)o2)CC2(CC(=O)N(C)C2)C1.O=C(O)C(F)(F)F (stereo unspecified),-2.414
10,CCOCC1CC2(CCN(C(=O)c3ncccn3)CC2)CO1 (stereo unspecified),-17.44
11,Cc1ccccc1CN1CCCC1c1cncc(Nc2nncs2)n1 (stereo unspecified),103.1
12,Cc1ncccc1NC(=O)[C@H]1C[C@@H]2CCN(Cc3nccs3)C[C@@H]2O1.O=C(O)C(F)(F)F.O=C(O)C(F)(F)F,-3.608
13,Cl.O=C(NC1CCCC1)C1(Cc2cc(C3CCOC3)no2)CCNCC1 (stereo unspecified),5.68
14,O=C(O)C(F)(F)F.O=C(c1ccco1)N1CCOCC2(C1)CN(c1cccnc1)C(=O)CO2 (stereo unspecified),-36.47
15,Cl.NC(=O)C1CN(c2ccc(F)cc2)CCN1 (stereo unspecified),7.399
16,Cc1c(CN2CCc3nc4sccc4c(=O)n3CC2)cnn1C.Cl,-11.07
17,CN(Cc1cc2n(n1)CCNC2)Cc1n[nH]c2c1CCCCC2,-10.71
18,Cc1ccc(C(=O)N2CCC3(CC2)CN(c2ccccn2)CCO3)cc1.O=C(O)C(F)(F)F,-9.264
19,O=C(NC[C@]12COC[C@H]1CN(Cc1ccncc1)C2)c1ccco1.O=C(O)C(F)(F)F.O=C(O)C(F)(F)F,-3.617
